Data as given in PubChem BioAssay AID1851 (National Center for Advancing Translational Sciences (NCATS), 2009).
In all, about 16,000 compounds went through this assay and about 4,000 (25%) were called active. Inconclusive results (about 26%) are left out. Calls follow the shape of the dose curve; as a rule, active = well fitted curve in the direction sought with a large enough effect; inconclusive = small, poorly fitted or top-dose-only effect, or effect the other way; inactive = no such curve, though single readings can be large or run the other way. A selection follows.

biological target: Cytochrome P450 2C9 (Homo sapiens) (UniProt P11712); assay: Cytochrome panel assay with activity outcomes; settings: recombinant CYP, pro-luciferin dealkylation, luminescence, p450-cyp2c9; series mostly up to 57.1 µM
% is scaled to controls: 0 for no effect and ±100 for the full control effect.

Cytochrome P450 2C9 (Homo sapiens), sequence (P11712 whole entry, looked up): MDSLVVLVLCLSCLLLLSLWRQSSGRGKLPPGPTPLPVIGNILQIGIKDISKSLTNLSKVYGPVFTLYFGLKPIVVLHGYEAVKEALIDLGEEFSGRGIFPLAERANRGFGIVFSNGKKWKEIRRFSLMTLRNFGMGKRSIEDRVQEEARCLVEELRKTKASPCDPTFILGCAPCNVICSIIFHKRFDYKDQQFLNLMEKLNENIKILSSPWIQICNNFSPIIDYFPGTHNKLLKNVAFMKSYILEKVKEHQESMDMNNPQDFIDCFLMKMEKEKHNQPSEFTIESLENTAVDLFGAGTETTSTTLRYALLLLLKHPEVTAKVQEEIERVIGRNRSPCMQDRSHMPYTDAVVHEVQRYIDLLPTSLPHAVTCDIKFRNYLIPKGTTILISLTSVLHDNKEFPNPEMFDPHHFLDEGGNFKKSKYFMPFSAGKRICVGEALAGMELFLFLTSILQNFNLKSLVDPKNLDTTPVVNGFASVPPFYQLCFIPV

Row | SMILES | AC50 | activity, negative = inhibition
1 | COc1ccc(C2CC(=O)CC(=O)C2n2cncn2)cc1 (centres undefined) | inactive | 
2 | Cc1ccc(/C(N)=N/OC(=O)Cc2cccs2)cc1 | 7.08 µM (active) | 
3 | O=c1cc(CF)[nH]c(=S)[nH]1 |  | 8.7% [at 11.4 µM] (inactive)
4 | Cc1ccc(S(=O)(=O)N/N=C/c2ccc(OC3CSC3)cc2)cc1 | 1.41 µM (active) | 
5 | O=S(=O)(/N=C(/Nc1ccccn1)c1ccccc1)c1ccccc1 | inactive | 
6 | CN(C)Cc1ccccc1-c1nc(NCc2ccccc2)c2ccccc2n1 |  | -6.5% [at 2.29 µM] (inactive)
7 | CO/N=C(\C)CCN1CCCc2nc(C)c(C)cc21 |  | -0.836% [at 11.4 µM] (inactive)
8 | CS(=O)(=O)c1ccccc1-c1nc(-c2cc(C(F)(F)F)cc(C(F)(F)F)c2)no1 | inactive | 
9 | N#CCCn1c(=O)c(-c2ccc(F)cc2)nc2cnc(OCc3ccccc3)nc21 | inactive | 
10 | Fc1ccc(NC(=S)NCCc2ccccc2)c(F)c1F | 5.01 µM (active) | 
11 | CCS(=O)(=O)N(C)[C@@H]1c2cc(C#N)ccc2OC(C)(C)[C@H]1O | inactive | 
12 | CC(=O)OC[C@@H]1O[C@@H](O/N=C2/C[C@@H](O)[C@@H](O)[C@@H]3[C@@H]4C(=O)N(C[C@@H]5CCCO5)C(=O)[C@H]4CC[C@@H]23)[C@H](OC(C)=O)[C@H](OC(C)=O)[C@@H]1OC(C)=O |  | -5.55% [at 11.4 µM] (inactive)
13 | CCCCOc1ccc(S(=O)(=O)Nc2cccnc2)cc1 | 1.26 µM (active) | 
14 | CCOC(=O)N1CCN(S(=O)(=O)Cc2ccccc2)CC1 | inactive | 
15 | O/N=C/c1ccccc1OCc1ccc(Cl)cc1 | 4.47 µM (active) | 
16 | CC(=O)NCCNc1nc(-c2ccccc2C(F)(F)F)nc2ccccc12 |  | 5.47% [at 2.29 µM] (inactive)
17 | CNC(=O)NC(=O)CSc1nnc(-c2ccco2)n1Cc1ccccc1 | inactive | 
18 | Cc1ccc(C)c(C(=N)c2ccccc2Cc2ccccc2)c1 |  | -26.1% [at 11.4 µM] (inactive)
19 | O=C(NCCCN1CCCCCC1)[C@@H](c1ccccc1)C1CCCCC1 | inactive | 
20 | CC(C)(S)[C@H](N)C(=O)O |  | 3.44% [at 11.4 µM] (inactive)
21 | COc1ccccc1N1CCN(Cc2cc(=O)n3ccsc3n2)CC1 | inactive | 
22 | CCCn1c(-c2ccccc2)nc2c(=O)n(C)c(=O)[nH]c21 | 12.6 µM (active) | 
23 | COc1cc(/C=C\c2ccc(OC)cc2OC)cc(OC)c1 | inactive | 

Row | SMILES | AC50 | activity, negative = inhibition
24 | Br/C(=N\Nc1nn[nH]n1)c1ccncc1 |  | -3.74% [at 11.4 µM] (inactive)
25 | COc1cccc(NC(=O)c2cc(-c3cccnc3)nc3c(Cl)cccc23)c1 | 0.794 µM (active) | 
26 | O=C(Nc1cccc(NC(=O)c2ccccc2[N+](=O)[O-])n1)c1ccccc1[N+](=O)[O-] | 0.794 µM (active) | 
27 | N[C@@H](Cc1cc(CP(=O)(O)O)cc(-c2ccccc2Cl)c1)C(=O)O | inactive | 
28 | CC(=O)c1c(C(C)=O)c(C)n(NC(=O)c2ccncc2)c1C | 1.58 µM (active) | 
29 | CCN[C@@H]1C[C@H](C)S(=O)(=O)c2sc(S(N)(=O)=O)cc21 | inactive | 
30 | O=C(Nc1c[nH]c(=O)[nH]c1=O)Oc1ccccc1 |  | 1.86% [at 11.4 µM] (inactive)
31 | Cc1ccc(-n2[nH]c(C)c(C=Nc3ccc4[nH]c(=O)[nH]c4c3)c2=O)cc1C | inactive | 
32 | CCOC(=O)C1=C(C)NC(=O)NC1c1ccoc1 (centres undefined) | 12.6 µM (active) | 
33 | COc1ccc(-c2cc(C(F)(F)F)nc(NC3CCCC3)n2)cc1OC | 7.94 µM (active) | 
34 | NC(N)=NC(N)=Nc1ccc(S(N)(=O)=O)cc1 |  | -4.01% [at 11.4 µM] (inactive)
35 | COc1ccc2c(c1)C(c1ccc([N+](=O)[O-])cc1)=NNC(c1ccco1)=N2 | 14.1 µM (active) | 
36 | CN(C)c1ccc(NC(=O)CSc2nc(N)c(C(=O)Nc3ccc(N(C)C)cc3)s2)cc1 | 2.82 µM (active) | 
37 | C[N+](C)(C)CC(=O)O | inactive | 
38 | CSc1nc2cc(S(=O)(=O)N3CCCCC3)ccc2s1 |  | -29.2% [at 11.4 µM] (inactive)
39 | Cc1sc(NC(=O)c2ccc(OCC(C)C)cc2)c(C(N)=O)c1-c1ccc(Cl)cc1Cl | 0.562 µM (active) | 
40 | CC[C@H](C)[C@@H]1O[C@]2(CC[C@@H]1C)C[C@H]1C[C@H](CC=C(C)[C@@H](O[C@@H]3C[C@H](OC)[C@H](O[C@@H]4C[C@H](OC)[C@H](O)[C@H](C)O4)[C@H](C)O3)[C@@H](C)C=CC=C3CO[C@@H]4[C@@H](O)C(C)=C[C@@H](C(=O)O1)[C@]34O)O2 | inactive | 
41 | N#C/C(=C\Nc1ccccn1)C(=O)c1ccco1 | 3.16 µM (active) | 
42 | O=C1CC(c2ccc3c(c2)OCO3)CN1 (centres undefined) | inactive | 
43 | CC(C)OP(=O)(OC(C)C)C(NC(=O)c1ccc(Br)cc1)c1ccccc1 (centres undefined) | 10 µM (active) | 
44 | CN(C)c1ncc2nc(-c3cccs3)c(=O)n(C[C@H]3CCCO3)c2n1 | inactive | 
45 | C[C@@H](N=C(N)N)C(=O)O |  | 11.8% [at 11.4 µM] (inactive)
46 | FC(F)(F)c1cc(CN2CC3(CCNCC3)C2)cc(C(F)(F)F)c1 | inactive | 

Row | SMILES | AC50 | activity, negative = inhibition
47 | Cc1ccccc1OCC(=O)N/N=C1\CCOc2c(C)cccc21 | inactive | 
48 | CCc1noc(N)c1C(=O)Nc1ccc(F)c(Cl)c1 | 14.1 µM (active) | 
49 | Cc1c(Cl)cccc1NC(=O)CN1CCC(C(O)(c2ccccc2)c2ccccc2)CC1 | 2 µM (active) | 
50 | O=c1c2ccccc2nc2n1CCc1c-2[nH]c2ccccc12 | inactive | 
51 | OC[C@@H]1O[C@@H](n2cnc3cncnc32)[C@@H](O)[C@H]1O | inactive | 
52 | COc1ccc(CNCCC(c2ccc(OC(C)C)cc2)C(C)C)cc1OC (centres undefined) | inactive | 
53 | O=C(CSCC(=O)OCn1nnc2ccccc2c1=O)Nc1ccc(Cl)cc1 | 12.6 µM (active) | 
54 | CN1CCc2cc(Cl)c(O)cc2[C@@H](c2ccccc2)C1 | inactive | 
55 | Cc1ccccc1OCCNc1ccc(C(F)(F)F)cc1[N+](=O)[O-] | 3.55 µM (active) | 
56 | CN(C)CCN(Cc1cccs1)c1ccccn1 | inactive | 
57 | O=c1[nH][nH]c(C(F)(F)F)c1C=Nc1ccccc1 | inactive | 
58 | COC(=O)C1CSC(C(=O)OC)N1C(=O)Nc1ccccc1 (centres undefined) | inactive | 
59 | O=C(Cn1cccc1)NC1CCCCCC1 | inactive | 
60 | Cc1cc(OC(=O)c2ccccc2Cl)cc(=O)n1C | 10 µM (active) | 
61 | CN(C)c1ccc(/C=C2/C(=O)N(c3ccc([N+](=O)[O-])cc3)N=C2N2CCOCC2)cc1 | inactive | 
62 | CCCc1ccc(Oc2cc(C)nc(N3CCOCC3)n2)cc1 | 25.1 µM (active) | 
63 | CCOC(=O)c1cnc2ccc(C)cc2c1Sc1ccccc1C(=O)OC | 1.41 µM (active) | 
64 | CO[C@H]1COC(=O)[C@H]2CCCN2C(=O)C/C=C\[C@@H](C)[C@H](OC)COC(=O)C/C=C\[C@@H]1C |  | 13.8% [at 11.4 µM] (inactive)
65 | CS(=O)(=O)N1CCC2(CCCN(C(c3ccccc3)c3ccccc3)C2)CC1 | 12.6 µM (active) | 
66 | FC(F)(F)c1ccccc1-c1cc(NCc2cccs2)ncn1 |  | -6.83% [at 2.29 µM] (inactive)
67 | Nc1nc2c(c(=O)[nH]1)N(C=O)[C@H](CNc1ccc(C(=O)N[C@@H](CCC(=O)O)C(=O)O)cc1)CN2 |  | 5.94% [at 25.6 µM] (inactive)
68 | CCn1ncc(/C=C/C(=O)NCc2cn(C)nc2C)c1C | inactive | 
69 | COc1ccc(NC(=O)c2ccc(COc3ccccc3)o2)cc1 | 0.251 µM (active) | 

Row | SMILES | AC50 | activity, negative = inhibition
70 | CC(C)NC(=O)N1CCC2(CC1)CCN(C(=O)c1ccncc1)CC2 | inactive | 
71 | Cc1ccc(-c2cc(C(=O)NN=C3CCCC3)c3ccccc3n2)cc1 | 12.6 µM (active) | 
72 | CC(C)Cn1c(C(C)C)nc([N+](=O)[O-])c1S(=O)(=O)c1ccc(F)cc1 | inactive | 
73 | COc1ccccc1NC(=O)C(C/C=C(\C)Cl)C(C)=O (centres undefined) | inactive | 
74 | CCCC(=O)Nc1nnc(CCN2CCCCC2)s1 | inactive | 
75 | Cc1ccccc1-c1nc(Nc2ccncc2)c2ccccc2n1 |  | -3.63% [at 2.29 µM] (inactive)
76 | C=C1C(=O)O[C@@H]2[C@@H]1CC/C(C)=C\CC[C@@]1(C)O[C@H]21 | inactive | 
77 | COCCn1c(=O)c(-c2ccc(OC)cc2)nc2cnc(N3CCOCC3)nc21 | inactive | 
78 | N=C1/C(=C/c2cccs2)C(=O)N=C2SN=C(SCc3ccccc3)N12 | 0.316 µM (active) | 
79 | COc1ccc(C(=O)NNC(=O)Cc2ccc(-c3ccccc3)cc2)cc1OC | inactive | 
80 | O=C(c1ccncc1)N1CCC2(CC1)CCN(c1ncccn1)CC2 | 15.8 µM (active) | 
81 | CC/C=C\CC[C@H](O)C1=CCCCC1=O |  | -1.13% [at 11.4 µM] (inactive)
82 | CCOC(=O)C1=C[C@@]2(CC)CCCN3CCc4c(n1c1ccccc41)[C@H]32 | inactive | 
83 | COC(=O)C(NC(=O)c1ccc(F)cc1)(Nc1ncc(S(=O)(=O)c2ccc([N+](=O)[O-])cc2)s1)C(F)(F)F (centres undefined) | 3.55 µM (active) | 
84 | Cn1cnc([N+](=O)[O-])c1Sc1nc(N)nc2c1ncn2Cc1ccccc1 |  | 4.6% [at 11.4 µM] (inactive)
85 | c1cncc(-c2cc(NCc3cccs3)ncn2)c1 |  | -6.08% [at 2.29 µM] (inactive)
86 | O=C(CNC(=O)c1ccco1)OCc1c(F)cccc1Cl | inactive | 
87 | Cc1cccc(NC(=O)CSc2nnc(-c3ccco3)c(-c3ccco3)n2)c1C | 1.78 µM (active) | 
88 | O=C(O)c1cc(-c2ccncc2)nc2ccccc12 |  | -29.2% [at 11.4 µM] (inactive)
89 | OCCNc1nc2ccccc2[nH]1 | inactive | 
